Assay results reported in the supplement of paper PMC10981050.
Several values for one entry are separate records, joined by “and”; a condition that tells them apart may be missing. Equal entries are not always repeated. Structures can show the parent of a compound that is named as a salt.

Assays:
Assay in all cases: cell viability relative to vehicle control; higher = less cytotoxic
Conditions in all cases: 10 µM
K562 = system: K562
Method in brief: (§1)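 CRISPR-edited SRSF2 P95 mutant and isogenic wild-type clones of four leukaemia lines were screened against Selleck bioactive, kinase and epigenetic probe libraries, with identity-inconsistent compounds removed. Compounds were acoustically dispensed into 384-well plates at a single 10 µM dose, with 2000 cells in 50 µL medium per well. After 48 h, supernatant was removed and CellTiter-Glo luminescence was read. Viability was expressed as percent of the on-plate DMSO vehicle control, analysed in Genedata Screener.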

MARIMO = system: MARIMO
Method in brief: as §1

MOLM14 = system: MOLM14
Method in brief: as §1

OCI-AML2 = system: OCI-AML2
Method in brief: as §1

SMILES | cell viability (K562; SRSF2 genotype: SRSF2 P95H/wt) | cell viability (K562; SRSF2 genotype: SRSF2 wt/wt) | cell viability (MARIMO; SRSF2 genotype: SRSF2 P95H/wt) | cell viability (MARIMO; SRSF2 genotype: SRSF2 wt/wt) | cell viability (MOLM14; SRSF2 genotype: SRSF2 P95H/wt) | cell viability (MOLM14; SRSF2 genotype: SRSF2 wt/wt) | cell viability (OCI-AML2; SRSF2 genotype: P95H/wt) | cell viability (OCI-AML2; SRSF2 genotype: wt/wt)
Cc1onc(-c2c(Cl)cccc2Cl)c1C(=O)N[C@@H]1C(=O)N2[C@@H]1SC(C)(C)[C@@H]2C(=O)O [Dicloxacillin Sodium] | 99.5% and 95% | 101% | 101% | 103% | 98.7% | 98.3% | 93% | 109%
Nc1nc(Cl)nc2c1ncn2[C@H]1C[C@H](O)[C@@H](CO)O1 [Cladribine] | 94.3% and 104% | 101% | 12.2% | 8.19% | 2.38% | 0.54% | 4.93% | 4.28%
Nc1ccc2ncnc(NCCc3ccc(Oc4ccccc4)cc3)c2c1 | 68.5% and 56.3% | 67.6% | 62.7% | 58.3% | 69.8% | 63.6% | 52.3% | 51.5%
FC(F)c1nc2ccccc2n1-c1nc(N2CCOCC2)nc(N2CCOCC2)n1 | 71.3% and 77.2% | 70% | 49.4% | 43.4% | 32% | 32.9% | 13.8% | 27.2%
COc1ccc(CCC(=O)Nc2nc3ccc(Cl)cc3s2)cc1OC | 95.4% and 97% | 92% | 97.3% | 96.3% | 94.6% | 97.8% | 91.4% | 87.5%
O=C(c1ccc(Nc2nccc(-c3cc4ccccc4s3)n2)cc1)N1CCC(N2CCCC2)CC1 | 1.53% and 1.22% | 1.15% | 0.47% | 0.54% | 0.29% | 0.3% | 0.25% | 0.35%
COc1cc(S(=O)(=O)O)ccc1O [Sulfogaiacol] | 106% and 109% | 113% | 108% | 112% | 107% | 104% | 117% | 105%
CN(C)c1cccc(-c2c3c(=O)n(-c4ccccc4Cl)[nH]c3cc(=O)n2C)c1 | 100% and 98.2% | 101% | 109% | 126% | 104% | 99.7% | 101% | 114%
O=C(O)Cc1ccccc1Nc1c(Cl)cccc1Cl [Diclofenac Diethylamine] | 102% and 108% | 95.4% | 105% | 101% | 106% | 102% | 105% | 103%
FC(F)(F)c1ccc(/C=C/c2nc(COc3ccc(CCCCn4ccnn4)cc3)co2)cc1 [Mubritinib (TAK 165)] | 68.1% and 58.5% | 56.7% | 67.2% | 61.8% | 70.1% | 55.5% | 49.2% | 47%
C#CCN[C@@H]1CCc2ccccc21 [Rasagiline mesylate] | 98% and 105% | 101% | 105% | 106% | 99.4% | 104% | 108% | 107%
COc1cc2c(cc1O)C[C@H]1c3cc(O)c(OC)cc3CC[N@@+]1(C)C2 [Phellodendrine] | 104% and 97.8% | 102% | 98.9% | 98.7% | 111% | 102% | 101% | 96.4%
Cc1ccc(Cl)cc1N(CC(=O)Nc1c(F)cccc1F)S(C)(=O)=O | 104% and 111% | 116% | 99.5% | 106% | 102% | 105% | 110% | 124%
CC(C)(C)NC(=O)[C@H]1CC[C@H]2[C@@H]3CC[C@H]4NC(=O)C=C[C@]4(C)[C@H]3CC[C@]12C [Finasteride] | 103% and 99% | 97.5% | 94.3% | 105% | 101% | 102% | 99.7% | 106%
COc1cc2nc(N3CCN(C(=O)C4CCCO4)CC3)nc(N)c2cc1OC (stereo unspecified) [Terazosin HCl Dihydrate] | 101% and 95.7% | 97% | 101% | 105% | 99.1% | 96.2% | 94.8% | 103%
OB1OCc2cc(F)ccc21 [Tavaborole (AN-2690)] | 88.2% and 85.6% | 84.3% | 85.4% | 87.8% | 82.8% | 85.1% | 87.8% | 82.8%
CC(C)n1ncnc1-c1cn2c(n1)-c1ccc(O[C@@H](C)C(N)=O)cc1OCC2 | 103% and 99.5% | 105% | 48.3% | 46.3% | 50.9% | 62.9% | 18.5% | 34.3%
Cc1nccn1CCC(C(N)=O)(c1ccccc1)c1ccccc1 [Imidafenacin] | 94.5% and 91.6% | 105% | 87.6% | 91.8% | 99.2% | 101% | 90.8% | 102%
COc1ccc([C@@H]2CC(=O)c3c(O)cc(O[C@@H]4O[C@H](CO)[C@@H](O)[C@H](O)[C@H]4O[C@@H]4O[C@@H](C)[C@H](O)[C@@H](O)[C@H]4O)cc3O2)cc1 [Poncirin] | 99.7% and 97.1% | 99.2% | 97.8% | 104% | 102% | 94.7% | 95.1% | 96%
C=C1CCN([C@H](C)[C@](O)(Cn2cncn2)c2ccc(F)cc2F)CC1 [Efinaconazole] | 86.9% and 94% | 96.9% | 76.3% | 88.3% | 85.8% | 95.8% | 82.2% | 83.5%
Nc1c(Br)cc(Br)cc1CN[C@H]1CC[C@H](O)CC1 [Ambroxol] | 97.6% and 99.3% | 98.9% | 96.2% | 96.7% | 101% | 102% | 104% | 112%

SMILES | cell viability (K562; SRSF2 genotype: SRSF2 P95H/wt) | cell viability (K562; SRSF2 genotype: SRSF2 wt/wt) | cell viability (MARIMO; SRSF2 genotype: SRSF2 P95H/wt) | cell viability (MARIMO; SRSF2 genotype: SRSF2 wt/wt) | cell viability (MOLM14; SRSF2 genotype: SRSF2 P95H/wt) | cell viability (MOLM14; SRSF2 genotype: SRSF2 wt/wt) | cell viability (OCI-AML2; SRSF2 genotype: P95H/wt) | cell viability (OCI-AML2; SRSF2 genotype: wt/wt)
COc1cc(C(C)=O)ccc1OCCCN1CCC(c2noc3cc(F)ccc23)CC1 [Iloperidone (Fanapt)] | 81.7% and 86.8% | 86.3% | 68.2% | 90.2% | 85.9% | 88.5% | 71.4% | 83.4%
COc1c(O)cc2c(c1O)C(=O)c1c(cc(C)c(O)c1OC)C2=O [Aurantio-obtusin] | 87% and 81.9% | 79.3% | 84.5% | 84.3% | 84.5% | 88.9% | 97.9% | 91.5%
COc1c(O[C@@H]2O[C@H](CO)[C@@H](O)[C@H](O)[C@H]2O)cc2occ(-c3ccc(O)cc3)c(=O)c2c1O [Tectoridin] | 93% and 87.4% | 84.8% | 94.4% | 95.3% | 91.8% | 96.1% | 91% | 97.8%
CN(C)c1ccc2nc3ccc(=[N+](C)C)cc-3sc2c1 [Methylene Blue] | 33.4% and 27.2% | 17.1% | 13.1% | 14.2% | 5.69% | 2.58% | 5.27% | 7.07%
C=C1CCC2C(C)(CO)C(O)CCC2(C)C1CC=C1C=COC1=O (stereo unspecified) [Dehydroandrographolide] | 75.2% and 78.9% | 75.8% | 77.8% | 96.3% | 83.8% | 93.9% | 74.6% | 86.5%
CC(C)OC(=O)[C@H](C)N[P@](=O)(OC[C@H]1O[C@@H](n2ccc(=O)[nH]c2=O)[C@](C)(F)[C@@H]1O)Oc1ccccc1 [Sofosbuvir(PSI-7977)] | 103% and 102% | 95.8% | 98.3% | 111% | 102% | 107% | 94% | 107%
C[C@H](Cn1cnc2c(N)ncnc21)OCP(=O)(O)O [Tenofovir (Viread)] | 101% | 98.5% | 97.2% | 101% | 105% | 98.3% | 106% | 109%
COc1ccc(-c2cc(=O)c3c(O)cc(O)cc3o2)cc1 [Acacetin] | 106% | 99.1% | 102% | 115% | 107% | 107% | 88.7% | 102%
CN1CCC[C@@H]1CCO[C@](C)(c1ccccc1)c1ccc(Cl)cc1 [Clemastine Fumarate] | 83.6% and 82.3% | 81.6% | 74.2% | 77.3% | 71.3% | 78.4% | 81.7% | 78.8%
C/C(=C\CO)CCC[C@H](C)CCC[C@H](C)CCCC(C)C [Phytol] | 97% and 93.1% | 96% | 89.1% | 103% | 85.5% | 92.6% | 80.5% | 82.6%
C[C@]1(O)C[C@@H](c2nc(-c3ccc4ccc(-c5ccccc5)nc4c3)c3c(N)nccn32)C1 [OSI-906 (Linsitinib)] | 79.7% and 90.1% | 80.6% | 41.9% | 40.8% | 72.2% | 82.2% | 29.6% | 38.1%
C[N+]12CCc3cc4c(cc3C1(O)Cc1ccc3c(c1C2)OCO3)OCO4 (stereo unspecified) [Hydroprotopine] | 94.4% and 93.5% | 89.5% | 84.6% | 91.9% | 91.2% | 98.8% | 96.3% | 99%
CC1=C(C(=O)OC2CCCCC2)C(c2ccc([N+](=O)[O-])cc2)C2=C(CC(C)(C)CC2=O)N1 (stereo unspecified) | 30.9% and 13.9% | 47.4% | 84.3% | 66% | 10.5% | 13.7% | 52.6% | 43.5%
Cc1cn([C@@H]2C[C@@H](O)[C@H](CO)O2)c(=O)[nH]c1=O [Telbivudine (Sebivo, Tyzeka)] | 96.7% and 104% | 101% | 105% | 102% | 99.2% | 108% | 113% | 102%
OC[C@H]1O[C@@](CO)(OC[C@@]2(OC[C@@]3(O[C@H]4O[C@H](CO)[C@@H](O)[C@H](O)[C@H]4O)O[C@H](CO)[C@@H](O)[C@@H]3O)O[C@H](CO)[C@@H](O)[C@@H]2O)[C@@H](O)[C@@H]1O [Nystose] | 106% and 101% | 111% | 100% | 101% | 106% | 100% | 106% | 102%
CS(=O)(=O)c1cccc(CNc2nc(Nc3ccc4c(c3)CCC(=O)N4)ncc2C(F)(F)F)c1 | 77% and 90.4% | 98.3% | 49.7% | 48.8% | 8.16% | 5.1% | 9.56% | 16.9%
Cc1ccc(NCCCc2ccccc2)c(N)c1 | 74.3% and 88.2% | 83.1% | 48.2% | 72.4% | 69% | 72.5% | 60.8% | 63.5%
N=C(NOCC(O)CN1CCCCC1)c1cccnc1 (stereo unspecified) | 106% and 96.6% | 106% | 104% | 99.2% | 108% | 101% | 97.6% | 104%
CCCCCCCCCC(C)O (stereo unspecified) [2-Undecanol] | 109% and 107% | 105% | 111% | 102% | 110% | 108% | 110% | 105%
CC(=O)OCC(=O)[C@@]12N=C(C)O[C@@H]1C[C@H]1[C@@H]3CCC4=CC(=O)C=C[C@]4(C)[C@H]3[C@@H](O)C[C@@]12C [Deflazacort (Calcort)] | 98.4% and 102% | 103% | 95% | 109% | 103% | 97% | 91.4% | 114%
CCN(CC)CC(=O)Nc1c(C)cccc1C [Lidocaine hydrochloride] | 102% and 103% | 106% | 101% | 107% | 99.3% | 102% | 100% | 97.1%
